In PubChem BioAssay AID2216 (Broad Institute, 2009):
Several values for one entry are separate records, joined by “and”; a condition that tells them apart may be missing. Equal values may be shown once. In all, about 300,000 compounds went through this assay and about 3,300 (1.1%) were called active. Roughly 6% stayed inconclusive and do not appear here.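 The calls were made as follows: active = more than half of the replicate wells show a fall in the fluorescence ratio signal beyond about 16% (limit read from the data, passing the limit was not always enough); inconclusive = exactly half of the replicate wells pass the set limit; inactive = fewer than half of replicates pass the limit.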 The list comes from a sample in which actives are over-represented; it also holds similar structures and randomly drawn compounds.

Tested on: Ran GTPase (GTP-bound) - importin-beta complex
Assay: disruptors of Ran-importin-beta complex formation – biochemical, FRET, CFP-Ran, YFP-importin-beta, homogeneous, primary screen (AID 2216);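 also: 0% = DMSO wells and 100% = Ran loaded with GDP instead of GTP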
Conditions: cell-free CFP-Ran/YFP-importin-beta FRET ratio; stronger effect = higher value; concentration not given here

inhibition, inactive:
O=C(N/N=C/c1cccnc1)c1cc2ccccc2cc1O -5.78%
Cc1nc2ccccc2c(=O)n1-c1ccc(NS(=O)(=O)c2ccc(F)cc2F)cc1 0.359%
COc1ccc(CNC(=O)COC(=O)CCS(=O)(=O)c2ccc(C)cc2)cc1OC 2.29%
COc1ccc(C(CNC(=O)c2ccc(S(=O)(=O)Nc3ccccc3C)cc2)N2CCOCC2)cc1 (configuration not stated) 0.862%
COc1ccc(C(=O)Nc2cccc(NC(=O)c3ccc(OC)cc3OC)n2)c(OC)c1 3.03%
Cc1cccc(N2CCN(C(=O)CCS(=O)(=O)c3ccc4c(c3)NC(=O)C(C)S4)CC2)c1C (configuration not stated) 1.94%
Cc1cc2c(cc1C)NC(c1ccccn1)C1=C(CC(C)(C)CC1=O)N2 (configuration not stated) -3.07%
O=C(Oc1ccc(-c2nnco2)cc1)c1ccc(F)c(S(=O)(=O)N2CCOCC2)c1 1.51%
Cc1ccc(N2C(=O)C3CC3C2=O)cc1 (configuration not stated) 1.85%
COc1ccc(C2CC(c3cccs3)=NN2C(=O)CCC(=O)O)cc1OC (configuration not stated) -4.44%
CC(C)(C)c1ccc(C(=O)NCc2ccco2)cc1 -1.24%
CCN(CC(=O)Nc1c(F)cccc1F)C(=O)C1CCC1 0.154%
COc1ccc(-c2cc(C(=O)N(C)CC(=O)Nc3ccccc3Cl)c3ccccc3n2)cc1OC 0.526%
CCOCCCNC(=O)c1cc2c(=O)n3ccccc3nc2s1 -3.33%
COc1ccc2oc(C(=O)N(CC(C)C)C3CCS(=O)(=O)C3)c(C)c2c1 (configuration not stated) -2.12%
COC(=O)c1cc(OC)c(OC)cc1NC(=O)CSc1ccc(C)cc1 -0.733%
COc1ccc(N2CCN(C(=O)/C(C#N)=C/c3ccccc3)CC2)cc1 -3.23%
COc1ccc(NC(=O)CN(C)C(=O)c2n[nH]c3ccccc23)cc1 -0.623%
O=C1N[C@@H](Cc2ccccc2)C(=O)N2[C@@H]3N(S(=O)(=O)c4ccc(F)cc4)c4ccccc4[C@]3(Br)C[C@@H]12 5.5%
Cc1ccc(S(=O)(=O)NCC(=O)N2CCN(c3ccccn3)CC2)cc1 -4.7%
O=C(Nc1ccccc1)c1ccc(NC(=O)c2cccs2)cc1 -0.113%
COc1ccc(S(=O)(=O)N2CCCCC2)cc1NC(=O)c1cc([N+](=O)[O-])ccc1N1CCOCC1 8.1%
Nc1c(C(=O)Nc2ccc3c(c2)OCCO3)nnn1Cc1ccccc1 -8.94%
COc1ccc(/C=C(\C#N)C(=O)OCC(=O)N(C)C2CCS(=O)(=O)C2)cc1 (configuration not stated) 1.11%
N#CC1=C(N)N(c2ccccc2)C2=C(C(=O)CCC2)C1c1ccccc1 (configuration not stated) -1.9%
O=C1c2ccccc2S(=O)(=O)N1CC(O)Cn1c2ccccc2c2ccccc21 (configuration not stated) 3.48%
Clc1cccc(Cl)c1OCCOCCNCc1ccccc1 0.589%
CC(OC(=O)CNC(=O)c1ccco1)C(=O)Nc1ccc(Cl)cn1 (configuration not stated) 0.318%
COc1ccc(C)cc1NC(=O)CSc1nc(SC)ns1 2.19%
O=C(CSc1ccc(-c2ccc(-n3cccn3)cc2)nn1)Nc1ccc([N+](=O)[O-])cc1 -0.399%
COc1ccccc1CCNS(=O)(=O)c1cc2c3c(c1)C(C)C(=O)N3CCC2 (configuration not stated) 4.16%
Cc1ccc(-c2csc(NCCc3nc4cc(Cl)c(Cl)cc4n3CCOCCO)n2)cc1 3.23%
CCOc1ccc(C(=O)NC2CCN(C(=O)Nc3ccccc3OC)CC2)cc1 -1.22%
CCN(CC)CCN1C(=O)C(=O)/C(=C(/O)c2ccccc2)C1c1ccccc1F (configuration not stated) -0.379%
Cc1ccc(-n2c(SCC(=O)N3CCC(C(=O)O)CC3)nc3ccccc3c2=O)cc1C -0.912%
CCCCOc1ccc(CSC(=N)N)cc1[N+](=O)[O-] -0.296%
O=C(NNC(=O)c1cc(-c2ccccc2Cl)nc2ccccc12)c1csc(N2CCOCC2)n1 1.15%
CSCCC(NC(=O)COc1ccccc1)C(=O)OCCOc1ccc(F)cc1 (configuration not stated) 6.76%
COC(=O)c1sc(NC(=O)c2ccc(OC)cc2OC)nc1C -3.52%
CCOC(=O)c1cc2cc3ccccc3cc2oc1=O 3.3%
COc1ccc(N=Nc2ccc(O)c(P(=O)(c3ccccc3)c3ccccc3)c2)cc1 -0.168%
CCN(CC)c1ccc(NC(=O)c2ccc(=O)[nH]c2)cc1S(=O)(=O)Nc1ccc(OC)cc1 -0.956%
COc1ccc(Cc2nnc(SCC(=O)Nc3ccc(C)c(Cl)c3)[nH]c2=O)cc1 -0.239%
Cn1cncc1COC(=O)c1ccc(Cl)cc1 0.688%
O=C1CC2(CCCC2)Oc2ccc(Cl)cc21 -0.936%
CCOC(=O)c1c(C)oc2cc(Sc3ccccc3)c(O)c(O)c12 -4.55%
COc1cccc(C(=O)N/N=C(\C)c2cccc(NC(=O)c3ccc(F)cc3)c2)c1OC -1.6%
COc1cc2c(cc1O)[C@H](Cc1ccc(Oc3cc(C[C@@H]4NCCc5cc(OC)c(O)cc54)ccc3O)cc1)NCC2 -9.25%
NC1=NC(c2ccc([N+](=O)[O-])cc2)N(c2ccc(F)cc2)C(N)=N1 (configuration not stated) 1.29%
COc1cccc(COC(=O)C2CCN(S(=O)(=O)c3ccc(Cl)cc3)CC2)c1OC 3.92%
O=C(CCCN=C1NS(=O)(=O)c2ccccc21)OCC(=O)c1ccc(F)c(F)c1 3.32%
COc1cccc(OC)c1C(=O)Nc1sc2c(c1C(N)=O)CCCC2 3.19%
COC(=O)C1=C(C)N(c2ccc(Br)cc2)C(=O)/C1=C\c1ccco1 5.89%
Cc1ccc(NC(=O)CN2CCc3ccccc3C2)cc1C 6.66%
COc1ccc(CCNC(=O)Cn2c(=O)n(CC3CCCO3)c(=O)c3ccccc32)cc1OC (configuration not stated) -2.65%
Cc1ccc(-c2csc(NC(=O)C3=COCCO3)n2)cc1C 2.13%
Cc1cc(C)c(S(=O)(=O)NCC(c2ccc3c(c2)OCO3)N2CCOCC2)c(C)c1 (configuration not stated) 2.24%
CCN(CCCNC(=O)CCn1c(=O)[nH]c2ccsc2c1=O)c1ccccc1 8.57%
Cc1ccc(C)c(-c2nnc(NC(=O)CS(=O)(=O)c3ccccc3)o2)c1 -0.829%
CCCCCN(C(=O)CCC(=O)OCC(=O)NC1CCC(C)CC1)c1c(N)n(CCCC)c(=O)[nH]c1=O (configuration not stated) 10.6%
CCCCN1C(N)=NC[C@@H]1CC1CCCCC1 0.418%
O=C(N1CCOCC1)N1CCOCC1 -2.74%
COc1ccc(C(=O)OCC(=O)c2ccc(Cl)s2)c(OC)c1OC 0.711%
Cc1ccc(NC(=O)COc2ccc(/C=C3/NC(=O)NC3=O)cc2)cc1 -1.54%
Cn1c(=O)c(Sc2ccc(Cl)cc2)c(O)c2ccccc21 -0.611%
COc1ccc(/C(O)=C2/C(=O)C(=O)N(CCCN(C)C)C2c2ccccc2)cc1OC (configuration not stated) 3.13%
O=C(CSc1ccccn1)N1CCN(S(=O)(=O)c2ccc(Cl)cc2)CC1 -1.48%
CCOc1ccc(C2C(C#N)=C(N)N(N(C)C)C3=C2C(=O)CCC3)cc1 (configuration not stated) -2.69%
Cc1noc(C)c1CSCC(=O)N(CCC(C)C)c1c(N)n(Cc2ccccc2)c(=O)[nH]c1=O -1.15%
CCN1CCN(C2CCCCC2NS(=O)(=O)c2ccc(Cl)cc2)CC1 (configuration not stated) 1.58%
CCC(=O)OCCNc1nc(-c2ccccc2)nc2ccccc12 -0.305%
Cc1ccc(C(=O)Nc2cccc3ncccc23)cc1[N+](=O)[O-] -5.75%
COc1ccccc1OCC(=O)Nc1ccccc1C(=O)NC1CC1 -1.85%
NC(=O)CCN1CCN(S(=O)(=O)/C=C/c2ccccc2)CC1 3.03%

inhibition, active:
COc1ccc(C(=O)C[n+]2ccc(N)c(C)c2C)cc1 26.2%
O=c1oc2cc(O)ccc2cc1-c1ccc(F)cc1 149%
CCn1c2ccccc2c2cc(NC(=O)CNC)ccc21 18.8%
COc1ccc2nc(N3CCCC(O)C3)c(C#N)cc2c1 (configuration not stated) 57.2%
CCCc1ccc(-c2c(C)sc(NC(=O)c3ccnn3C)c2C#N)cc1 69.5%
CCN1C(=O)/C(=C2/Sc3ccccc3N2CCCS(=O)(=O)O)SC1=S 43.1% and 55.8%
Cc1cc(C)c2nc3nc(C)cc(C)c3c(N)c2c1 123%
Cc1ncc(CO)c(/C=N/NC(=O)c2cccc(S(=O)(=O)N3CCCC3)c2)c1O 38.4%
COc1cc(/C=N\Nc2ccc([N+](=O)[O-])cn2)ccc1OCC(=O)O 69.7%
CCN(CC)c1nc(-c2ccccc2)cc(C(F)(F)F)c1C#N 25.9%
CC(C)N1CCc2c(sc(NC(=O)Cc3ccccc3)c2C#N)C1 156%
N#C/C(=C\c1ccc(N2CCOCC2)o1)C(=O)N1CCOCC1 56.4%
CCOC(=O)c1c(C)oc2cc(Br)c(OCC(N)=O)cc12 19%
Cc1cccn2c(=O)c3cc(C#N)c(=NC(=O)c4cccnc4)n(CC4CCCO4)c3nc12 (configuration not stated) 154%
CNC(=O)c1cc2c(ccc3ccccc32)oc1=N 35.7%
CC(=O)c1ccc(-c2ccc(Cn3c(C)nc4cc(N)c(C)nc43)cc2)cc1 27.1%
COc1ccc(C)cc1NC(=O)CSc1ccc(Cl)cc1 27.5%
Cc1cccn2c(=O)c3cc(C(=O)NCC4CCCO4)c(=N)n(Cc4ccc(F)cc4)c3nc12 (configuration not stated) 188%
